# Test results from PubChem BioAssay (Tox21).
# A number with no mark means an inactive call. Inconclusive results are not listed. A call without a number means that no potency is given here. The source made the active and inactive calls. The call rests on the fitted dose curve; in most records, active means well fitted curve in the direction sought with a large enough effect in the repeat runs; inconclusive means weak or mixed curves; inactive means no such curve, though single readings can be large; an effect the other way counts as inactive or inconclusive.
# What was measured:
# [1] = A CellTox Green Cytotoxicity Assay to monitor cytotoxicity in HEK293 cells - 40 hour (AID 1224871); further: nearly all actives have a fitted effect of over 45% in size
# Method in brief: (§1)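 Real-time, in one plate: 600 HEK293 cells/well with dead-cell DNA dye, pinned compound after 5 h, 37 C incubation over 40 h; viable cells give no appreciable fluorescence.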
# [2] = qHTS RealTime-Glo MT Cell Viability Assay in HEK293 cells - 16 hour (AID 1224872); further: top concentration of the series differs between compounds; nearly all actives have a fitted effect of over 50% in size
# Method in brief: (§2)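 Reads taken at 0, 8, 16, 24, 32 and 40 h from the same wells. HEK293 cells (600/well) carried RealTime-Glo reagents from seeding, with compound added after a 5 h settle at 37 C.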
# [3] = qHTS RealTime-Glo MT Cell Viability Assay in HepG2 cells - 8 hour (AID 1224873); further: nearly all actives have a fitted effect of over 55% in size
# Method in brief: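 HepG2 cells (600/well) mixed with RealTime-Glo MT reagent, settled 5 h at 37 C/5% CO2 before compound addition. Nonlytic NanoLuc luminescence from viable-cell prosubstrate reduction read repeatedly during 40 h treatment at 37 C.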
# [4] = qHTS RealTime-Glo MT Cell Viability Assay in HEK293 cells - 40 hour (AID 1224874); details: RealTime-Glo luminescence; max response: active compounds read low; further: nearly all actives have a fitted effect of over 50% in size
# Method in brief: (§3)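 Kinetic, non-lysing viability readout. Seed HEK293 (600/well) with reagent, incubate 5 h at 37 C/5% CO2, pin 23 nL compound in DMSO, incubate at 37 C, read luminescence at 0, 8, 16, 24, 32, 40 h.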
# [5] = A CellTox Green Cytotoxicity Assay to monitor cytotoxicity in HEK293 cells - 24 hour (AID 1224875); further: nearly all actives have a fitted effect of over 45% in size; further: potency means the concentration at half of the fitted maximal effect
# Method in brief: as §1
# [6] = A CellTox Green Cytotoxicity Assay to monitor cytotoxicity in HepG2 cells - 16 hour (AID 1224876); further: nearly all actives have a fitted effect of over 45% in size
# Method in brief: (§4)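 Cytotoxicity was tracked as dead-cell DNA fluorescence in HepG2 cells treated with test compounds at 37 C; each time-point value comes from one kinetic series spanning 0, 8, 16, 24, 32 and 40 h.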
# [7] = qHTS RealTime-Glo MT Cell Viability Assay in HepG2 cells - 32 hour (AID 1224877); further: nearly all actives have a fitted effect of over 55% in size
# Method in brief: (§5)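 HepG2 suspension premixed with RealTime-Glo reagents is plated at 600 cells per well and left 5 h at 37 C/5% CO2. Compounds in DMSO then go in, and bioluminescence reflecting viable cell number is recorded over 40 h.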
# [8] = A CellTox Green Cytotoxicity Assay to monitor cytotoxicity in HepG2 cells - 24 hour (AID 1224878); further: nearly all actives have a fitted effect of over 45% in size
# Method in brief: as §4
# [9] = A CellTox Green Cytotoxicity Assay to monitor cytotoxicity in HepG2 cells - 40 hour (AID 1224879); further: nearly all actives have a fitted effect of over 40% in size
# Method in brief: as §4
# [10] = qHTS RealTime-Glo MT Cell Viability Assay in HEK293 cells - 0 hour (AID 1224880)
# Method in brief: as §3
# [11] = A CellTox Green Cytotoxicity Assay to monitor cytotoxicity in HEK293 cells - 32 hour (AID 1224881); further: nearly all actives have a fitted effect of over 40% in size
# Method in brief: as §1
# [12] = A CellTox Green Cytotoxicity Assay to monitor cytotoxicity in HepG2 cells - 0 hour (AID 1224882); further: nearly all actives have a fitted effect of over 35% in size
# Method in brief: as §4
# [13] = A CellTox Green Cytotoxicity Assay to monitor cytotoxicity in HEK293 cells - 8 hour (AID 1224884); further: nearly all actives have a fitted effect of over 35% in size
# Method in brief: as §1
# [14] = qHTS RealTime-Glo MT Cell Viability Assay in HepG2 cells - 16 hour (AID 1224885); further: nearly all actives have a fitted effect of over 50% in size
# Method in brief: as §5
# [15] = qHTS RealTime-Glo MT Cell Viability Assay in HEK293 cells - 24 hour (AID 1224886); further: top concentration of the series differs between compounds; nearly all actives have a fitted effect of over 50% in size
# Method in brief: as §2
# [16] = qHTS RealTime-Glo MT Cell Viability Assay in HEK293 cells - 8 hour (AID 1224887)
# Method in brief: as §3
# [17] = A CellTox Green Cytotoxicity Assay to monitor cytotoxicity in HEK293 cells - 16 hour (AID 1224888); further: nearly all actives have a fitted effect of over 35% in size
# Method in brief: as §1
# [18] = qHTS RealTime-Glo MT Cell Viability Assay in HepG2 cells - 0 hour (AID 1224889); further: nearly all actives have a fitted effect of over 50% in size
# Method in brief: as §5
# [19] = A CellTox Green Cytotoxicity Assay to monitor cytotoxicity in HepG2 cells - 32 hour (AID 1224883); further: nearly all actives have a fitted effect of over 50% in size
# Method in brief: as §4
# [20] = A CellTox Green Cytotoxicity Assay to monitor cytotoxicity in HepG2 cells - 8 hour (AID 1224890); further: nearly all actives have a fitted effect of over 45% in size
# Method in brief: as §4
Compound,Potency [1],Potency [2],outcome [3],max response [4],Potency [5],Potency [6],Potency [7],Potency [8],Potency [9],outcome [10],Potency [11],Potency [12],Potency [13],outcome [14],Potency [15],Potency [16],Potency [17],Potency [18],Potency [19],Potency [20]
CC(C=O)Cc1ccc(C(C)C)cc1 (stereo not given),inactive,inactive,inactive,18.5%,inactive,inactive,inactive,inactive,inactive,inactive,inactive,inactive,inactive,inactive,inactive,inactive,inactive,inactive,,
CC(C)(O)c1ccccc1,inactive,inactive,inactive,-10.8%,inactive,inactive,inactive,inactive,inactive,inactive,inactive,inactive,,inactive,inactive,inactive,inactive,inactive,inactive,inactive
C=CC(=O)N1CCOCC1,inactive,inactive,inactive,-1.69%,inactive,inactive,inactive,inactive,inactive,inactive,inactive,inactive,inactive,inactive,inactive,,inactive,inactive,,inactive
C=C(C)C(=O)OCCC(C)OC(=O)C(=C)C (stereo not given),inactive,inactive,inactive,8.52%,inactive,inactive,inactive,inactive,inactive,inactive,inactive,inactive,inactive,inactive,,inactive,inactive,inactive,inactive,
CCCCCCOC(=O)c1ccccc1O,inactive,inactive,inactive,-8.04%,inactive,inactive,inactive,inactive,inactive,inactive,inactive,inactive,,inactive,inactive,inactive,inactive,inactive,inactive,inactive
C=C(C)C(=O)NCCCN(C)C,inactive,inactive,inactive,9.44%,34.7 nM (active),inactive,inactive,inactive,inactive,inactive,inactive,inactive,,inactive,inactive,inactive,,inactive,,
O=c1[nH]c2ccccc2c(=O)n1CCCl,inactive,inactive,inactive,3.48%,inactive,inactive,inactive,inactive,inactive,inactive,inactive,inactive,inactive,inactive,inactive,inactive,inactive,inactive,,inactive
CCCCCCCCCCCl,inactive,inactive,inactive,6.94%,inactive,inactive,inactive,inactive,inactive,inactive,inactive,inactive,,inactive,inactive,inactive,inactive,inactive,inactive,inactive
CC(=O)N[C@@H](CCC(N)=O)C(=O)O,inactive,inactive,inactive,-1.52%,inactive,inactive,inactive,inactive,inactive,inactive,inactive,inactive,inactive,inactive,,inactive,inactive,inactive,inactive,
CC(C)(O)C(=O)c1ccc(OCCO)cc1,inactive,inactive,inactive,6.03%,inactive,inactive,inactive,inactive,inactive,inactive,inactive,inactive,inactive,inactive,inactive,,inactive,inactive,,inactive
CN(C)CCOC(c1ccc(Cl)cc1)c1ccccn1 (stereo not given),inactive,inactive,inactive,6.99%,inactive,inactive,inactive,inactive,inactive,inactive,inactive,inactive,,inactive,inactive,inactive,inactive,inactive,inactive,
COC(C(=O)O)c1ccccc1 (stereo not given),inactive,inactive,inactive,2.29%,inactive,inactive,inactive,inactive,inactive,inactive,inactive,inactive,inactive,inactive,,inactive,inactive,inactive,,inactive
CC(C)c1cccc(O)c1,inactive,inactive,inactive,1.56%,inactive,inactive,inactive,,,inactive,inactive,inactive,inactive,inactive,inactive,inactive,inactive,inactive,,inactive
